Measurements reported in PubChem BioAssay AID651820 (National Center for Advancing Translational Sciences (NCATS), 2012).
About 12,000 (3.5%) of roughly 340,000 compounds were called active. Where a call stands in place of a potency, no number is given. Roughly 18% stayed inconclusive and do not appear here. Calls come from the whole dose curve; as a rule, active = well fitted inhibition curve with a large enough effect; inconclusive = small, poorly fitted or top-dose-only effect, or another doubt; inactive = no such curve, though single readings can be large or run the other way. Only a selection was taken, and actives are over-represented in it overall.
Potency is the fitted concentration of half-maximal effect.

Assay: qHTS Assay for Inhibitors of Hepatitis C Virus (HCV)
Conditions: Huh7.5.1 HCVcc-Cre infection, luciferase reporter, 44 h; series mostly up to 41.8 µM
Summary of the method: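 Compounds are dispensed onto cells plated 4 h earlier at 1,000 per well, with HCVcc-Cre virus (about 0.5 moi) added next. Following 44 h of culture, luminescent signal is measured for 15 sec after 15 min with substrate at room temperature.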
In the case of `COc1cc(C2C(C(=O)c3cccs3)=C(O)C(=O)N2CCN2CCOCC2)ccc1OCCC(C)C` (stereo not drawn), the Potency is reported as “inactive”.
For `Cc1cc([N+](=O)[O-])ccc1NS(=O)(=O)c1ccccc1`, the Potency was “inactive”.
In the case of `CC[C@]12c3[nH]c4ccc(Cl)cc4c3CCN1C(=O)[C@@H](CC(=O)NCCCOC)C[C@@H]2C(=O)N1CCN(C(=O)C2CC2)CC1`, the Potency is reported as “inactive”.
In the case of `COc1ccc(/C=N/Nc2nc3ccccc3o2)cc1OC`, the Potency is reported as “inactive”.
With `COc1cccc(NC(=O)COc2cccnc2[N+](=O)[O-])c1` the Potency was “inactive”.
With `CN(C)S(=O)(=O)c1ccc(N2CCCC2)c(C(=O)Nc2ccc(Br)cc2F)c1` the Potency was “inactive”.
With `O=C(CSc1nnc(COc2ccc(Cl)cc2)n1Cc1ccco1)N1CCNC1=O` the Potency was “inactive”.
For `Cc1nccn1CC(=O)N/N=C/c1ccc(O)c(O)c1`, the Potency was “inactive”.
In the case of `CCc1ccc2oc(-c3ccc(N)cc3)nc2c1`, the Potency is reported as 12.6 µM (active).
In the case of `O=c1c2ccccc2nc2n1C(CSc1ccc(F)cc1)CN2` (stereo not drawn), the Potency is reported as “inactive”.
For `CSCCC(NC(=O)c1ccco1)C(=O)NCCc1ccc(F)cc1` (stereo not drawn), the Potency was “inactive”.
For `CN1CCN(c2nc(Nc3ccc(O)cc3)nc3ccccc23)CC1`, the Potency was “inactive”.
With `Cn1c(N)cc(=O)n(C)c1=S` the Potency was “inactive”.
In the case of `COC(=O)c1ccc(CSc2ccc(S(=O)(=O)N3CCCCC3)cn2)cc1`, the Potency is reported as “inactive”.
With `Cc1cccc(C)c1NC(=O)CN(C)C(=O)CCC(=O)c1ccccc1` the Potency was “inactive”.
For `Cc1noc(C)c1S(=O)(=O)N(C)C[C@H]1Oc2c(NC(=O)Nc3ccc4c(c3)OCO4)cccc2C(=O)N([C@H](C)CO)C[C@@H]1C`, the Potency was “inactive”.
In the case of `CN(C)C(=O)CCc1ccc2c3c([nH]c2c1)[C@]1(CCC2CCCC2)[C@@H](C(=O)N2CCOCC2)C[C@H](CC(=O)NCc2ccco2)C(=O)N1CC3`, the activity change, negative = inhibition is reported as 11% [at 8.37 µM] (inactive).
In the case of `CN1CCN(c2ccc(NC(=O)c3ccc4c(c3)OCCO4)cc2Cl)CC1`, the Potency is reported as “inactive”.
With `O=C(NN=CC=Cc1ccccc1)C(O)C(O)C(=O)NN=CC=Cc1ccccc1` (stereo not drawn) the Potency was “inactive”.
With `CSc1nc(-c2ccccc2)nc(C(Cl)Cl)n1` the Potency was 3.98 µM (active).
With `O=C(O)C(=Cc1ccccc1[N+](=O)[O-])c1ccccc1` the Potency was “inactive”.
With `Cn1nc(-c2ccccc2)c2cc([N+](=O)[O-])ccc21` the Potency was 12.6 µM (active).
With `Cc1ccc(SCC(=O)Nc2ccc3c(c2)OCCO3)cc1` the Potency was “inactive”.
For `CC(=O)Nc1ccc(S(=O)(=O)NCC(=O)OCC(=O)c2ccc[nH]2)cc1`, the Potency was “inactive”.
In the case of `O=C(CSc1nc(-c2ccccc2)cs1)Nc1cccc([N+](=O)[O-])c1`, the Potency is reported as 11.2 µM (active).
For `Cc1ccc(OCC(=O)Nc2ccc(N3CCN(C(=O)c4ccco4)CC3)cc2)c(C)c1`, the Potency was 7.08 µM (active).
For `CC(=O)C[C@H](O)CC(=O)[C@@H]1OC(=O)[C@@H](C)C/C=C\Cc2ccccc21`, the Potency was “inactive”.
For `CC1CCCCC1NCC(=O)Nc1ccccc1C(=O)Nc1ccccc1` (stereo not drawn), the Potency was 0.891 µM (active).
For `C/C(CC(=O)Nc1ccc(N(C)C)cc1)=N\NC(=O)c1ccccc1F`, the Potency was “inactive”.
In the case of `Cc1noc(C)c1NC(=O)Nc1cccc2c1O[C@H](CN(C)C(=O)Nc1ccccc1)[C@@H](C)CN([C@H](C)CO)C2=O`, the Potency is reported as “inactive”.
With `O=C(Nc1ccccc1-c1ccccc1)c1cccs1` the Potency was “inactive”.
With `COC(=O)CNc1nc(Cl)nc(N2CCC(C)CC2)n1` the Potency was “inactive”.
With `O=c1[nH]c(CSc2ncc(-c3ccc(F)cc3)n2Cc2ccco2)nc2ccccc12` the Potency was 25.1 µM (active).
With `Cn1c(CC(=O)NNC(=O)c2ccccc2F)nc2ccccc21` the Potency was “inactive”.
With `O=C(COC(=O)CCCN1C(=O)c2cccc3cccc(c23)C1=O)NC1CCS(=O)(=O)C1` (stereo not drawn) the Potency was “inactive”.
In the case of `N#Cc1cccc(NC(=O)COC(=O)c2ccccc2C(=O)c2ccc(Cl)c([N+](=O)[O-])c2)c1`, the Potency is reported as 10 µM (active).
With `CC[C@@H]1Cc2cc(O)ccc2C2=C1c1ccc(O)cc1C[C@H]2CC` the Potency was 3.16 µM (active).
With `C[C@H](OC(=O)n1ccnc1)[C@@H]1O[C@@]2(C)CCC[C@@H]1O2` the Potency was “inactive”.
With `Cc1cc(NC(=O)CSC2=NS(=O)(=O)c3cc(Cl)ccc3N2)no1` the Potency was “inactive”.
In the case of `O=C(CC1Sc2ccccc2NC1=O)NNc1ccc(Cl)c(Cl)c1` (stereo not drawn), the Potency is reported as “inactive”.
In the case of `COc1ccc(-c2nn(C)c(=O)c3ccccc23)cc1NC(=O)COc1ccccc1`, the Potency is reported as 10 µM (active).
In the case of `COc1ccccc1OCCNC(=O)c1cc([N+](=O)[O-])cc([N+](=O)[O-])c1`, the Potency is reported as “inactive”.
With `Cc1nc(/N=C(\N)NC(=O)NC2CCCCC2)nc2ccccc12` the Potency was 11.2 µM (active).
In the case of `CCN(CC)C(=O)c1nc[nH]c1C(=O)N(C)Cc1ccccc1`, the Potency is reported as “inactive”.
In the case of `CCOC(=O)C1=C(c2ccc(OC)cc2)C(=O)c2ccccc2C1=O`, the Potency is reported as 7.08 µM (active).
For `Clc1nc(NC2CCCC2)nc(N2CCOCC2)n1`, the Potency was 14.1 µM (active).
With `Cc1ccc(C2(C)NC(=O)N(CC(=O)N3CC(=O)Nc4ccccc43)C2=O)cc1` (stereo not drawn) the Potency was “inactive”.
For `CC(OC(=O)CCCOc1ccccc1)C(=O)Nc1ccc(Cl)cn1` (stereo not drawn), the Potency was “inactive”.
With `COC1C(CO)OC(n2cnc3c(=S)nc(N)[nH]c32)C1O` (stereo not drawn) the Potency was “inactive”.
In the case of `COc1ccc(OCC(O)CN(C)C(=O)C(C)Oc2ccccc2)cc1` (stereo not drawn), the Potency is reported as “inactive”.
In the case of `COc1ccccc1N1CCN(C(=O)Cn2nnc(-c3cccs3)n2)CC1`, the Potency is reported as “inactive”.
For `O=C(C1CCCO1)N1CCN(C(=S)Nc2cccc(Cl)c2)CC1` (stereo not drawn), the Potency was “inactive”.
For `CCOC(=O)c1ccccc1C(=O)N1CCOCCOCCOCC1`, the Potency was “inactive”.
With `CC(=O)OC1C2(CC3N4C(=O)C5(CO)SSC4(CC31O)C(=O)N5C)OC(C)C(C)(C)C2=O` (stereo not drawn) the Potency was 0.562 µM (active).
For `COc1ccc(CCNC(=O)c2ccc3c(c2)NC(=O)C(N2CCOCC2)S3)cc1OC` (stereo not drawn), the Potency was “inactive”.
With `CCN(CC)S(=O)(=O)c1cc(C(=O)Nc2cc(S(=O)(=O)N3CCOCC3)ccc2N2CCCC2)ccc1F` the Potency was “inactive”.
With `O=C(Nc1ccc(CSc2ccccc2)cc1)c1ccc(CN2CCOCC2)cc1` the Potency was 3.16 µM (active).
In the case of `CCOC(=O)C1CCN(C(=O)CSc2cc(=O)n(C)c3ccccc23)CC1`, the Potency is reported as “inactive”.
In the case of `O=C1CC[C@@H]2CC3(C[C@@H]4CCN1[C@H]24)Nc1cc([N+](=O)[O-])ccc1NC3=NC1CCCCC1` (stereo partly drawn), the Potency is reported as “inactive”.
With `COC(=O)c1cc(-c2cccs2)nc2ccccc12` the Potency was 12.6 µM (active).
In the case of `CCN1CCN(C(=O)N(Cc2ccc(Cl)cc2)S(=O)(=O)c2ccc(C)cc2)CC1`, the Potency is reported as “inactive”.
With `OCC[C@H]1C[C@H](O)[C@@H](O)[C@]2(CCc3ccccc3O2)O1` the Potency was “inactive”.
In the case of `COc1cc(C)ccc1OCC(=O)OCC(=O)c1ccc[nH]1`, the Potency is reported as “inactive”.
For `CC(Sc1nncs1)C(=O)NCc1ccc2c(c1)OCO2` (stereo not drawn), the Potency was “inactive”.
For `O=[N+]([O-])c1ccc(S(=O)(=O)Nc2cccc(-c3ccc(N4CCCC4)nn3)c2)cc1`, the Potency was “inactive”.
In the case of `Cc1ccc2nc(-c3ccncc3)cc(C(=O)Nc3ccncc3)c2c1`, the Potency is reported as “inactive”.
For `Cc1cc2oc3ccc(NCCC4CCCN4C)cc3c(=O)c2cc1C` (stereo not drawn), the Potency was 14.1 µM (active).
In the case of `CCn1c2c(c3ccc(OC)cc31)CCCC2=O`, the Potency is reported as 1.26 µM (active).
With `O=C(CNC(=O)c1ccccc1Br)NNC(=O)c1cccs1` the Potency was “inactive”.
With `O=C(CNS(=O)(=O)c1ccc2c(c1)OCCCO2)N1CCN(c2ccc(F)cc2)CC1` the Potency was “inactive”.
For `COc1ccccc1CNS(=O)(=O)c1cc(C(=O)NCc2ccccn2)c(Cl)cc1Cl`, the Potency was “inactive”.
In the case of `O=C(NNC(=O)C(O)c1ccccc1)NC1CCCCC1` (stereo not drawn), the Potency is reported as “inactive”.
For `O=C(C1Cc2ccccc2CN1C(=O)c1ccco1)N1CCN(c2ccccc2)CC1` (stereo not drawn), the Potency was “inactive”.
With `COc1ccc2nc(Nc3nc(-c4ccncc4)cs3)sc2c1` the Potency was “inactive”.
In the case of `CC[C@@H]1CCCCc2ccccc2[C@@H](C(=O)C[C@H](O)CC(C)=O)OC1=O`, the Potency is reported as “inactive”.
For `Cc1nn(C)cc1/C=N/NC(=O)c1sc2ccccc2c1Cl`, the Potency was “inactive”.
For `COCCn1cnnc1SCC(=O)Nc1cccc(S(=O)(=O)N2CCCCC2)c1`, the Potency was “inactive”.
With `CCOC(=O)c1sc2nc(SC)nc(-c3ccccc3)c2c1N` the Potency was “inactive”.
In the case of `CCN(CC(=O)NCc1ccc(F)cc1)S(=O)(=O)c1ccc(Cl)s1`, the Potency is reported as “inactive”.
For `COc1ccc(CC(=O)N/N=C(\C)c2ccccn2)cc1`, the Potency was “inactive”.
In the case of `O=C(NCc1cccs1)C1CCN(S(=O)(=O)c2ccc(Cl)cc2)CC1`, the Potency is reported as “inactive”.
For `COc1cccc(NC(=O)C2C(c3ccccc3)C2(Cl)Cl)c1` (stereo not drawn), the Potency was 12.6 µM (active).
With `Cc1cc(C)cc(NC(=O)C(c2ccccc2)N2CCN(CC(=O)N3CCCC3)CC2)c1` (stereo not drawn) the Potency was “inactive”.
In the case of `COc1ccc(C(=O)NCCCN2CCOCC2)cc1Br`, the Potency is reported as “inactive”.
In the case of `C=CC[C@@H](CC(=O)N[C@@H](CO)Cc1ccccc1)C(=O)NCCOC(=O)[C@@H](CC=C)CC(=O)OC(C)(C)C`, the Potency is reported as “inactive”.
With `COc1ccc(NS(=O)(=O)c2cc(NC(=O)COc3ccccc3F)ccc2OC)cc1` the Potency was 11.2 µM (active).
For `O=c1c2ccccc2nc2n1C(CSc1ccc(Cl)cc1)CN2` (stereo not drawn), the Potency was “inactive”.
With `CC(=O)Nc1ccc(S(=O)(=O)N2CCN(c3ccc([N+](=O)[O-])c(NCCN4CCOCC4)c3)CC2)cc1` the Potency was “inactive”.
With `Cc1[nH]c2ccccc2c1/C=N\NC(=O)Cn1nnc(-c2ccccc2)n1` the Potency was “inactive”.
With `Cc1ccc(C2=CSC3=NS(=O)(=O)CCN23)cc1C` the Potency was “inactive”.
For `CCOC(=O)c1c(NC(=S)NC(=O)c2ccco2)sc2c1CCCC2`, the Potency was “inactive”.
With `CCCCCCCCCCOC(=O)Cn1c(COc2ccc(C)cc2)[n+](C)c2ccccc21` the Potency was 31.6 µM (active).
In the case of `Cc1ccnc(SCC(=O)Nc2cccc(S(=O)(=O)N3CCOCC3)c2)n1`, the Potency is reported as “inactive”.
For `CCCC(CNC(=O)COC(=O)C1=NNC(=O)CC1)c1ccc(Cl)cc1Cl` (stereo not drawn), the Potency was “inactive”.
With `CCOc1ccc(NC(=O)c2ccc(NC(=O)CN3C(=O)C(=O)N(CC(C)C)C3=O)cc2)cc1` the Potency was “inactive”.
In the case of `Cn1nccc1NC(=O)Nc1ccc(OC(F)(F)F)cc1`, the Potency is reported as “inactive”.
With `O=C1NC(c2ccccc2)Cc2ccncc21` (stereo not drawn) the Potency was “inactive”.
For `CCOc1ccc(NC(=O)Nc2cc(C)on2)cc1`, the Potency was “inactive”.
